We go through 96 molecules from PubChem BioAssay AID624417 (National Center for Advancing Translational Sciences (NCATS), 2012).

Among all 410,000 compounds or so, about 6,400 (1.6%) were called active. A call without a number means that no potency is given here. Not shown: some 20% with an inconclusive outcome. Calls follow the shape of the dose curve; as a rule, active = well fitted inhibition curve with a large enough effect; inconclusive = small, poorly fitted or top-dose-only effect; inactive = no such curve, though single readings can be large or run the other way. The full list was thinned out, with actives kept by preference.
Potency is read from the fitted curve at half-maximal effect.

Glucagon-like peptide 1 receptor (Homo sapiens), sequence (P43220 whole entry, looked up): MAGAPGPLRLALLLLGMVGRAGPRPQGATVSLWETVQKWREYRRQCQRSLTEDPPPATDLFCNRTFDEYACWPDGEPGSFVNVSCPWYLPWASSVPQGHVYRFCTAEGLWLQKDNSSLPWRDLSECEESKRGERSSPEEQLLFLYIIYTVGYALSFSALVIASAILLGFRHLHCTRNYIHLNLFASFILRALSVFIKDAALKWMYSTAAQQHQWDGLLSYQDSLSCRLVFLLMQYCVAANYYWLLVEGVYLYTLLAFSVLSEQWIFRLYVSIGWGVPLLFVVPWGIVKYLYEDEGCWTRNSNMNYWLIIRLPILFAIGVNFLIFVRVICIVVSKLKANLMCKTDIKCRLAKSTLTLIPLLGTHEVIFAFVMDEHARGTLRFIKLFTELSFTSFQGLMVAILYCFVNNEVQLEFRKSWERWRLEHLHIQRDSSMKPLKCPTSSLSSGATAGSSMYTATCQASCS

The experiment addresses Glucagon-like peptide 1 receptor (Homo sapiens) (UniProt P43220). In words: qHTS of GLP-1 Receptor Inverse Agonists (Inhibition Mode). Also: nearly all actives have a fitted effect of over 55% in size. Conditions: HEK293 GLP-1R CRE-luciferase, luminescence, 24 h, GLP-1R form is constitutively active; series mostly up to 38.3 µM. An excerpt: The overall goal of this project was to develop a novel assay for discovering small molecule ligands for class B1 G protein-coupled receptors (GPCRs). Very few agonists (or inverse agonists in inhibition mode) with generally weak activity for this entire group of physiologically important receptors are known to date. To establish proof-of-principle that this critical bottleneck can be overcome with a suitable screening approach, our studies focused on the class B1 receptor for glucagon-like peptide-1 (GLP-1R), a potential therapeutic target for diabetes and neurodegenerative disease. The assay was developed using a cell-based functional readout. Toward this goal, stably transfected HEK293 cell clones were established that co-express (i) a cAMP-responsive luciferase reporter gene, and (ii) constitutively active GLP-1R that upon ligand interaction inhibit (inverse agonists) the luciferase activity. In addition, two control cell lines were developed: (i) one that express only the cAMP-responsive reporter gene to enable initial exclusion of GLP-1R independent effects of candidate probes; and (ii) one with the reported gene cloned with another constitutively active orphan receptor GPR119 to enable exclusion of GLP-1R independent inhibitor effects of candidate inverse agonists. To that end, this assay was optimized for 1536-well format and screened against the MLSMR. […] NIH Molecular Libraries Probe Production Network [MLPCN] NIH Chemical Genomics Center [NCGC] Grant: NS064851 PI Name: Martin Beinborn, Tufts Medical Center
Six ul of cell suspension (200 cells/uL in DMEM + 10% Nu serum + 1% pen-strep) is dispensed in a white solid 1536-well plate. The plates are incubated for 12 hours at 37 deg C at 5% CO2 followed by addition of 23 nL compounds. After 24 hr incubation at 37 deg C and 5% CO2, 3 uL of luciferase assay detection reagent is added. A luminescence read is obtained on the PerkinElmer Viewlux after 12 min incubation at room temperature.
A general note: Quantitative high-throughput screening tests each substance at several concentrations.
`COCCN(CCOC)S(=O)(=O)c1ccc(/C(O)=C(\C#N)c2nc3ccccc3[nH]2)cc1`: the Potency entry is “inactive”.
The value for `Cc1ccc(OCc2n[nH]c(=S)n2-c2ccccc2)cc1` was “inactive”.
The value for `CCN(CC)C(=O)CN(c1cccc(OC)c1)S(=O)(=O)c1ccc(C)cc1` was “inactive”.
The value for `COc1ccc(C(O)c2nc(-c3ccc4c(c3)OCO4)cs2)cc1` (stereo unspecified) was “inactive”; that for `CN(Cc1ccccc1)C(=O)COC(=O)c1ccccc1Nc1ccccc1` was 12.6 µM (active); that for `O=C(/C=C/c1ccc(F)cc1)Nc1cccc(S(=O)(=O)Nc2cccc(C(F)(F)F)c2)c1` was “inactive”.
Turning to `COCCCn1cc(CN2CC(N(C)C)CS2(=O)=O)nn1` (stereo unspecified), the Potency entry is “inactive”.
The value for `COc1ccc([C@H]2N[C@]3(CCCN(Cc4ccco4)C3=O)[C@H]3C(=O)N(C)C(=O)[C@@H]23)cc1` was “inactive”; that for `COc1ccc(NC(=O)COC(=O)C2COc3ccccc3O2)cc1` (stereo unspecified) was “inactive”; that for `CCN(CC)S(=O)(=O)c1ccc(N2CCCC2)c(NS(=O)(=O)c2cccs2)c1` was “inactive”.
In the case of `CN(CCO)C(=O)c1nc[nH]c1C(=O)N(C)Cc1ccccc1` it was “inactive”; in that of `Cc1ccc2nc(-c3ccccc3)c(CC3CCCCC3)n2c1`, “inactive”.
The value for `COc1ccc(NC(=O)c2c(C)oc3c2CCCC3)cc1` was “inactive”.
Turning to `CSc1ncnc2c1ncn2CCCNCC(C)c1ccccc1` (stereo unspecified), the Potency result was “inactive”.
`CCN(CC(=O)Nc1cc(Cl)ccc1C)C(=O)CN1C(=O)NC2(CCCC2)C1=O`: the Potency result was “inactive”.
In the case of `O=C(NC1CCCCC1)C1CCCN(S(=O)(=O)c2ccc(Br)s2)C1` (stereo unspecified) it was “inactive”.
The value for `COc1ccc(-c2cn3cccnc3n2)cc1` was “inactive”.
In the case of `CCC1=Nc2cc(C(=O)NCCN3CCCC3)ccc2Sc2ccc(C)cc21` it was 3.55 µM (active); in that of `Clc1ccccc1Nc1nc(NCc2cccs2)nc2ccsc12`, “inactive”; in that of `CCc1c(N=O)c(-c2ccccc2)n(O)[n+]1[O-]`, “inactive”.
With `Cc1ccc(C(=O)Nc2ccc(C(=O)O)cc2)cc1S(=O)(=O)Nc1ccccc1`, the Potency result is “inactive”.
As to `CC1CCCCN1S(=O)(=O)c1ccc(S(=O)(=O)N(CC(=O)Nc2ccccc2)Cc2cccs2)cc1` (stereo unspecified), the Potency is 11.2 µM (active).
On to `COc1ccc([C@H]2CC(=O)C[C@@H](CCn3cc(CC4CCCC4)nn3)O2)cc1`, for which the Potency entry was “inactive”.
The value for `COc1ccc(S(=O)(=O)N2CCC(C(=O)NCCC(=O)NCCc3cccc(F)c3)CC2)cc1` was “inactive”; that for `COc1ccc(C)cc1N(CC(=O)N1CCC(C)CC1)S(=O)(=O)c1ccc(C)cc1` was “inactive”.
The value for `NCCCCC(C(=O)O)N(C(=O)OCc1ccccc1)C(=O)OCc1ccccc1` (stereo unspecified) was “inactive”; that for `O=C(c1cc2sccc2n1Cc1ccc(F)cc1)N1CCc2ccccc21` was 5.01 µM (active).
For the molecule `O=C(c1ccc(Cl)cc1)c1ccc(OCC(O)CN2CCCCC2)cc1` (stereo unspecified), the Potency was 5.01 µM (active).
In the case of `COc1ccc(NC(=S)N2CCC(NC(=O)c3cccc(F)c3)CC2)cc1` it was “inactive”; in that of `CCOc1ccc(-c2noc(CCC(=O)NC3CCCC3)n2)cc1OC`, “inactive”; in that of `Cc1ccc(C(=O)OCC(=O)NC2CCCCCCC2)cc1C`, “inactive”.
The value for `CC1=C(C(=O)Nc2cccc(C(=O)NCC(C)c3ccccc3)c2)SCCO1` (stereo unspecified) was “inactive”; that for `O=C(OCc1ccccc1)N1CCC2CC1c1cc(N3CCN(S(=O)(=O)c4cc(Cl)cc(Cl)c4)CC3)ccc12` (stereo unspecified) was “inactive”.
The value for `CCOc1ccc(OCC)c(NC(=O)CN(C)S(=O)(=O)c2cccc3nsnc23)c1` was 6.31 µM (active); that for `Cc1ccc(C(C)C)cc1OCC(=O)Nc1ccccc1N1CCCC1` was 2.51 µM (active); that for `COc1ccc(CNC(=O)COC(=O)c2c(C)nn(-c3ccccc3)c2C)cc1OC` was “inactive”.
Consider `CCCCc1nc2ccc(F)cc2cc1C`, for which the Potency entry was “inactive”.
In the case of `COc1cccc(N2CCN(CC(=O)Nc3ccnn3C3CCCC3)CC2)c1` it was “inactive”; in that of `Cc1ccc(OCC(=O)Nc2ccc(N3CCN(C(=O)c4ccco4)CC3)cc2)c(C)c1`, 7.94 µM (active); in that of `CCOC(=O)c1cc2cc(OC)ccc2n1C1CCN(C)CC1`, “inactive”.
In the case of `Oc1ccc(N2CCN(C(=S)NCc3ccccc3)CC2)cc1` it was “inactive”.
`CCOC(=O)N1CCN(C(=O)c2nn(-c3ccc(C)cc3)c(=O)c3c2c2ccccc2n3C)CC1`: the Potency result was “inactive”.
In the case of `Cc1ccc2c(c1)N(C(=O)Nc1ccc(Br)cc1F)CCO2` it was “inactive”; in that of `Oc1ccc(-c2nc3ccccc3nc2-c2ccc(O)cc2O)c(O)c1`, 4.47 µM (active); in that of `O=C1NC[C@H](CCCCN2C[C@H](Cc3ccccc3)N(Cc3ccccc3)C(=O)C2=O)N(CCc2ccc(O)cc2)C1=O`, “inactive”.
On to `COc1ccc2sc(-c3ccccc3OC)c(-c3ccc(OCCN4CCCC4)cc3)c2c1`, for which the Potency entry was “inactive”.
For the molecule `COc1ccc(NC(=O)[C@H](NC(=O)[C@@H]2Cc3ccccc3CN2)c2ccccc2)cc1`, the Potency entry was “inactive”.
The value for `Cc1cccnc1NC(=O)CSc1nnc(COc2ccc(C(C)C)cc2)n1C` was “inactive”.
`CN1OC[C@@H]2CN(C(=O)c3ccc(-c4ccccc4)cc3)[C@H](c3ccc(-c4cccc(F)c4)cc3)C[C@@H]21`: the Potency result was “inactive”.
The value for `Cc1ccccc1N1CCN(S(=O)(=O)c2ccc3ccccc3c2)CC1` was 10 µM (active); that for `COC(=O)N/N=C/c1c[n+]([O-])c2ccccc2[n+]1[O-]` was “inactive”.
On to `COc1cccc(Nc2nc3ccccc3c3nncn23)c1`, for which the Potency result is “inactive”.
In the case of `COCCNc1ncnc2c1c(-c1ccccc1)cn2-c1ccc(C)c(Cl)c1` it was “inactive”.
The value for `CCc1ccc(Nc2ncc3c(n2)CC(c2ccco2)CC3=O)cc1` (stereo unspecified) was “inactive”; that for `N#CCSc1nc2c(c(=O)n1Cc1ccccc1)C1(CCCC1)Cc1ccccc1-2` was 3.98 µM (active); that for `COC(=O)Nc1nc2ccc(Sc3ccccc3)cc2[nH]1` was 1.12 µM (active).
The value for `COc1ccc(-c2ccc(CN3C(C(C)C)C(=O)N(Cc4cn(CC5CCCCC5)nn4)CCS3(=O)=O)cc2)cn1` (stereo unspecified) was “inactive”; that for `CN(C(=O)c1cccc(OC2CCN(S(=O)(=O)N(C)C)CC2)c1)C1CCOC1` (stereo unspecified) was “inactive”.
Regarding `CCc1nc2ccc(C(=O)N(C)CCN(C)C)cn2c1N(CC)CCOC`, the Potency result is “inactive”.
In the case of `O=S(=O)(O)c1nc2ccccc2n1Cc1ccc(Cl)cc1Cl` it was 10 µM (active).
Consider `c1ccc2cc3c(NCCN4CCOCC4)ccnc3cc2c1`, for which the Potency was 10 µM (active).
The value for `Cc1ccc(NC(=O)CCNS(=O)(=O)c2ccc3c(c2)oc(=O)n3C)cc1C` was “inactive”; that for `O=C1C(Sc2cccc(F)c2)=C[C@@]2(O)CC[C@@H](O)[C@]1(Sc1cccc(F)c1)[C@H]2O` was “inactive”.
In the case of `CCCNC(=O)C1(C)CCCN(Cc2cccc(C(F)(F)F)c2)C1` (stereo unspecified) it was “inactive”.
`O=C(C[C@H]1CC[C@@H](NC(=O)c2ccncc2)[C@@H](CO)O1)NCC1CC1`: the Potency result was “inactive”.
In the case of `O=C(Nc1ccc2c(c1)OCCO2)C1c2ccccc2OCC(=O)N1Cc1ccccn1` (stereo unspecified) it was “inactive”; in that of `CC(C)c1nc2ccc(C(=O)O)cc2[nH]1`, “inactive”.
In the case of `CNS(=O)(=O)c1cccc(C(=O)NCC2CCCCC2)c1` it was “inactive”; in that of `Cc1noc(C)c1CSCC(=O)Nc1nc2ccc(Oc3ccccc3)cc2s1`, 7.94 µM (active).
As for `CCNC(=O)CCc1nc(-c2ccc(C)cc2)no1`, the Potency entry was “inactive”.
The value for `Cc1ccc(CN2CCc3nc(N4CCN(C)CC4)ncc3C2)cc1` was 7.94 µM (active); that for `O=C(NC1CCCC1)C1c2ccccc2OCC(=O)N1Cc1ccccc1` (stereo unspecified) was “inactive”; that for `Cc1nnsc1C(=O)Nc1cccc(Cl)c1C` was “inactive”.
In the case of `Cn1c(NCc2cccnc2)nc2cc(-c3ccc(F)cc3)sc2c1=O` it was “inactive”; in that of `Cn1c2ccccc2c2c(C(=O)N3CCN(c4ccc(F)cc4)CC3)cn(C3CCCC3)c(=O)c21`, 10 µM (active).
The value for `CC(=O)C[C@@H]1OC[C@H](CO)N1S(=O)(=O)c1ccc(C)cc1` was “inactive”; that for `Cc1nc(SCc2ccc(F)cc2)c([N+](=O)[O-])[nH]1` was “inactive”; that for `Cc1c(C(=O)NCC2CC2)sc(=O)n1Cc1cccc(F)c1` was “inactive”.
For the molecule `CC1=NN(C(=O)c2ccccc2Br)C(O)(c2cccnc2)C1` (stereo unspecified), the Potency entry was “inactive”.
For the molecule `O=C(C1CCCN(S(=O)(=O)c2ccc([N+](=O)[O-])cc2)C1)N1CCCCC1` (stereo unspecified), the Potency result was “inactive”.
With `COc1ccc(Cl)cc1NC(=O)CSc1nc2ccccc2c2nc(-c3ccccc3)nn12`, the Potency entry was “inactive”.
For the molecule `CCCCNC(=O)c1nc(C2CCN(S(=O)(=O)c3ccc(F)c(F)c3)CC2)oc1-c1cccc(C(F)(F)F)c1`, the Potency result was “inactive”.
With `O=C(N=C1SC2CS(=O)(=O)CC2N1Cc1ccccc1)c1ccccc1` (stereo unspecified), the Potency result was “inactive”.
As to `COc1ccc2[nH]c(=O)c(CN(Cc3cccnc3)S(=O)(=O)c3ccccc3F)cc2c1`, the Potency is 5.01 µM (active).
`OC[C@@H]1CN(Cc2cccs2)C[C@H](n2cnc3c(Nc4ccccc4)ncnc32)O1`: the Potency result was “inactive”.
In the case of `O=C(Nc1cccc(-c2cccc(Cl)c2)c1)C1CCN(C2CCC2)CC1` it was 6.31 µM (active); in that of `C[C@@H]1Cn2cnc(C(=O)Nc3ccc(CNC(=O)OC(C)(C)C)cc3)c2C(=O)N1`, “inactive”; in that of `COc1ccc(CNC(=O)CN2C(=O)c3ccccc3S2(=O)=O)cc1`, “inactive”.
The value for `Cc1nc2nc3c(cn2n1)C(=O)CC(c1ccccc1)C3` (stereo unspecified) was “inactive”; that for `CC1CC(C)(C)n2c(O)c(N=NC(N)=S)c3cccc1c32` (stereo unspecified) was 5.01 µM (active).
The value for `O=C(CC(c1ccccc1)c1cc(Cl)ccc1O)NCCN1CCOCC1` (stereo unspecified) was “inactive”; that for `Oc1ccc(-c2nnc(Nc3ccccc3)c3ccccc23)cc1` was “inactive”.
For `COc1ccc(C(C)(C)C)cc1NC(=O)CN(C)C1=NS(=O)(=O)c2ccccc21`, the Potency entry is “inactive”.
Regarding `CN1CCN(C(=O)c2ccc(NC(=O)c3ccc(Br)o3)cc2)CC1`, the Potency entry was “inactive”.
For `CCOC(=O)C1C(C)C(C(C)(C)C)N(S(=O)(=O)c2ccc(C)cc2)C1c1ccccc1` (stereo unspecified), the Potency result is “inactive”.
In the case of `CC(OC(=O)c1ccc(NC(=O)CC#N)cc1)C(=O)Nc1ccc(S(=O)(=O)N2CCCC2)cc1` (stereo unspecified) it was “inactive”.
